This passage reports outcome and AC50 results from PubChem BioAssay (EPA / NIEHS).

Read-out in assay [1]: Human Leukocyte Antigen - DR isotype (HLADR), HLA-DRA (gene 3122)
In words: BSK_BE3C_HLADR: BioMAP Diversity Plus: BE3C Assay for Human Leukocyte Antigen - DR isotype (HLADR) Biomarker Activity (AID 2283032). The following applies: primary human bronchial epithelial cells; actives raise or lower the signal. In a few lines:
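Cell-surface HLA-DR ELISA readout at 24 h after dosing in the BE3C primary human lung bronchial epithelial system; gain or loss of signal against DMSO, with parallel sulforhodamine B staining of total protein for overt cytotoxicity.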

Read-out in assay [2]: Vascular cell adhesion molecule 1 (VCAM1), VCAM1 (gene 7412)
In words: BSK_4H_VCAM1: BioMAP Diversity Plus: 4H Assay for Vascular cell adhesion molecule 1 (VCAM1) Biomarker Activity (AID 2283033).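 For outcome: cell-surface VCAM-1 protein measured by ELISA.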 The following applies: primary human endothelial cells (HUVEC); actives raise or lower the signal. Put shortly:
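VCAM-1 ELISA read 24 h after chemical dosing of HUVEC in the BioMAP 4H system, with gain or loss of signal fitted relative to DMSO. Parallel SRB staining (560 nm) checked overt cytotoxicity.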

Read-out in assay [3]: Interferon-gamma inducible Protein 10 (IP10), CXCL10 (gene 3627)
The assay is described as follows: BSK_BE3C_IP10: BioMAP Diversity Plus: BE3C Assay for Interferon-gamma inducible Protein 10 (IP10) Biomarker Activity (AID 2283034). The following applies: primary human bronchial epithelial cells; actives raise or lower the signal. In a few lines:
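IP-10 quantified by ELISA in human primary bronchial epithelial cell cultures at 24 hours post-dosing. Gain or loss of signal fitted relative to DMSO; parallel SRB staining assessed overt cytotoxicity.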

Read-out in assay [4]: Monokine induced gamma interferon (MIG), CXCL9 (gene 4283)
In words: BSK_BE3C_MIG: BioMAP Diversity Plus: BE3C Assay for Monokine induced gamma interferon (MIG) Biomarker Activity (AID 2283035). The note with it: primary human bronchial epithelial cells; actives raise or lower the signal. Put shortly:
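hu bronchial epithelial 1° cells, 24 h cpd; MIG by ELISA; bidirectional fit, DMSO = baseline.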

Read-out in assay [5]: Transforming growth factor beta 1 (TGFb1), TGFB1 (gene 7040)
The assay is described as follows: BSK_BE3C_TGFb1: BioMAP Diversity Plus: BE3C Assay for Transforming growth factor beta 1 (TGFb1) Biomarker Activity (AID 2283036;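 for outcome: TGF-b1 protein level measured by ELISA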). The note with it: primary human bronchial epithelial cells; actives raise or lower the signal. Put shortly: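 ELISA readout of TGF-b1 from human lung bronchial epithelial primary cells, taken 24 h post-treatment. Gain or loss of signal fitted relative to DMSO baseline, with parallel SRB staining for overt cytotoxicity.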

Read-out in assay [6]: Plasminogen activator inhibitor-1 (PAI1), SERPINE1 (gene 5054)
The assay is described as follows: BSK_BE3C_PAI1: BioMAP Diversity Plus: BE3C Assay for Plasminogen activator inhibitor-1 (PAI1) Biomarker Activity (AID 2283037). The note with it: primary human bronchial epithelial cells; actives raise or lower the signal. Put shortly: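 PAI-1 was measured by ELISA in human primary bronchial epithelial cultures 24 h after chemical dosing, with cytotoxicity checked by SRB total-protein staining in parallel cultures. Activity was fitted in both directions relative to DMSO.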

Read-out in assay [7]: urokinase plasminogen activator (uPA), PLAU (gene 5328)
The assay is described as follows: BSK_BE3C_uPA: BioMAP Diversity Plus: BE3C Assay for urokinase plasminogen activator (uPA) Biomarker Activity (AID 2283038).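 For outcome: uPA protein level quantified by ELISA in cell cultures; uPA read one day after compound addition.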 The following applies: primary human bronchial epithelial cells; actives raise or lower the signal. Put shortly: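 ELISA read-out of uPA in human lung primary bronchial epithelial cultures, 24 h post-dosing. Gain or loss of signal fitted bidirectionally relative to DMSO baseline; cytotoxicity checked in parallel cultures via SRB total protein stain.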

Read-out in assay [8]: Urokinase-type plasminogen activator receptor (uPAR), PLAUR (gene 5329)
The assay is described as follows: BSK_BE3C_uPAR: BioMAP Diversity Plus: BE3C Assay for Urokinase-type plasminogen activator receptor (uPAR) Biomarker Activity (AID 2283039).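 For outcome: cells exposed to compound for one day before measurement.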 The following applies: primary human bronchial epithelial cells; actives raise or lower the signal. In a few lines: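 uPAR levels were measured by ELISA after 24 h compound treatment of primary human bronchial epithelial cells, fitted in both directions relative to DMSO. Parallel SRB staining served as the cytotoxicity read-out.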

Read-out in assay [9]: Interleukin-6 (IL6), IL6 (gene 3569)
In words: BSK_CASM3C_IL6: BioMAP Diversity Plus: CASM3C Assay for Interleukin-6 (IL6) Biomarker Activity for (AID 2283040). The note with it: primary human coronary artery smooth muscle cells; actives raise or lower the signal.

Read-out in assay [10]: Tissue plasminogen activator (tPA), PLAT (gene 5327)
The assay is described as follows: BSK_BE3C_tPA: BioMAP Diversity Plus: BE3C Assay for Tissue plasminogen activator (tPA) Biomarker Activity (AID 2283041).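 For outcome: tPA level quantified by ELISA one day after compound addition.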 The following applies: primary human bronchial epithelial cells; actives raise or lower the signal. In a few lines:
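tPA measured by ELISA 24 h after dosing human primary bronchial epithelial cells (BE3C system). Changes in either direction were fitted against DMSO. Parallel cultures were stained with SRB to flag overt cytotoxicity.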

Read-out in assay [11]: Interleukin-8 (IL8), CXCL8 (gene 3576)
In words: BSK_CASM3C_IL8: BioMAP Diversity Plus: CASM3C Assay for Interleukin-8 (IL8) Biomarker Activity (AID 2283042).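 Note: IL-8 protein level quantified by ELISA.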 The note with it: primary human coronary artery smooth muscle cells; actives raise or lower the signal.

Read-out in assay [12]: Human Leukocyte Antigen - DR isotype (HLADR), HLA-DRA (gene 3122)
In words: BSK_CASM3C_HLADR: BioMAP Diversity Plus: CASM3C Assay for Human Leukocyte Antigen - DR isotype (HLADR) Biomarker Activity (AID 2283043).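 Note: cell-surface HLA-DR protein level quantified by ELISA.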 The following applies: primary human coronary artery smooth muscle cells; actives raise or lower the signal.

Read-out in assay [13]: Macrophage colony-stimulating factor (MCSF), CSF1 (gene 1435)
The assay is described as follows: BSK_CASM3C_MCSF: BioMAP Diversity Plus: CASM3C Assay for Macrophage colony-stimulating factor (MCSF) Biomarker Activity (AID 2283044).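 Note: M-CSF protein amount quantified by ELISA after 24 h exposure.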 The following applies: primary human coronary artery smooth muscle cells; actives raise or lower the signal.

Read-out in assay [14]: Low-density lipoprotein receptor (LDLR), LDLR (gene 3949)
In words: BSK_CASM3C_LDLR: BioMAP Diversity Plus: CASM3C Assay for Low-density lipoprotein receptor (LDLR) Biomarker Activity (AID 2283045).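 Note: LDLR protein level on the cell surface quantified by ELISA.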 The note with it: primary human coronary artery smooth muscle cells; actives raise or lower the signal.

Read-out in assay [15]: Monocyte Chemoattractant Protein-1 (MCP1), CCL2 (gene 6347)
The assay is described as follows: BSK_CASM3C_MCP1: BioMAP Diversity Plus: CASM3C Assay for Monocyte Chemoattractant Protein-1 (MCP1) Biomarker Activity (AID 2283046).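 Note: MCP-1 level quantified by ELISA 24 h after dosing.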 The note with it: primary human coronary artery smooth muscle cells; actives raise or lower the signal.

Assay [16] can be described thus: BSK_CASM3C_Proliferation: Cell Proliferation Assessment in the BioMAP Diversity Plus: CASM3C Assay (AID 2283047).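 Note: sulforhodamine B total protein stain as relative cell number at 560 nm; sub-confluent cells exposed 48 h before staining; fitted both ways against DMSO so gain or loss of cell number.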 The note with it: primary human coronary artery smooth muscle cells.
Read-out in assay [17]: Monokine induced gamma interferon (MIG), CXCL9 (gene 4283)
The assay is described as follows: BSK_CASM3C_MIG: BioMAP Diversity Plus: CASM3C Assay for Monokine induced gamma interferon (MIG) Biomarker Activity (AID 2283048).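 Note: MIG protein level measured by ELISA.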 The note with it: primary human coronary artery smooth muscle cells; actives raise or lower the signal.

Read-out in assay [18]: serum amyloid A (SAA), SAA1 (gene 6288)
The assay is described as follows: BSK_CASM3C_SAA: BioMAP Diversity Plus: CASM3C Assay for serum amyloid A (SAA) Biomarker Activity (AID 2283049).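 Note: SAA protein level quantified by ELISA.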 The note with it: primary human coronary artery smooth muscle cells; actives raise or lower the signal.

A short description of assay [19]: BSK_CASM3C_SRB: Viability Assessment in the BioMAP Diversity Plus: CASM3C Assay (AID 2283050). The note with it: primary human coronary artery smooth muscle cells.
Read-out in assay [20]: Thrombomodulin, THBD (gene 7056)
In words: BSK_CASM3C_Thrombomodulin: BioMAP Diversity Plus: CASM3C Assay for Thrombomodulin Biomarker Activity (AID 2283051).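 Note: thrombomodulin protein level measured by ELISA 24 h after dosing.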 The following applies: primary human coronary artery smooth muscle cells; actives raise or lower the signal.

The source made the active and inactive calls. Rule for the calls: active = hit-call score of the fitted dose curve at least 0.9, where 1 is the maximum; inactive = score below 0.9.

Turning to `CC(O)CO` (stereo not drawn), the result in assay [1], in [2], in assay [3], in [4], in [5] and in [6] was inactive. For the same molecule, the outcome in assay [7], in assay [8], in assay [9], in assay [10], in assay [11] and in [12] was inactive. Further, the outcome in assay [13], in assay [14], in [15], in assay [16], in assay [17] and in assay [18] was inactive. Besides, the outcome in assay [19] and in assay [20] was inactive.
Consider `O=c1c(-c2ccc(O)cc2)coc2cc(O)ccc12`, for which the outcome in [1], in assay [2], in assay [3], in assay [4], in assay [5] and in [6] was inactive. Further, the outcome in assay [7], in assay [8], in assay [9], in assay [10], in assay [11] and in assay [12] was inactive. For the same molecule, the outcome in assay [13], in assay [14], in [15], in assay [16], in [17] and in assay [18] was inactive. In addition, the outcome in [19] and in assay [20] was inactive.
The term AC50 denotes the midpoint of the concentration-response curve, whichever way the signal moves. `O=C(O)Cc1cc(I)c(Oc2cc(I)c(O)c(I)c2)c(I)c1`: the concentration at half-maximal activity (AC50) in assay [1] is 5.22 µM (active); in assay [2] it was 19.5 µM (active); in assay [3], 2.73 µM (active); in assay [4] it was 9.13 µM (active); in assay [5], 8.3 µM (active); in assay [6], 4.21 µM (active). Also, the AC50 was 10.4 µM (active) in assay [8], 21.7 µM (active) in assay [9] and 4.84 µM (active) in assay [10]. Also, the result in assay [11], in assay [12], in assay [13], in [14], in [15] and in assay [16] was inactive. Moreover, the outcome in [17], in assay [18], in assay [19] and in [20] was inactive.
For the molecule `N#C[C@@H]1CC(F)(F)CN1C(=O)CNC1CC2CCC(C1)N2c1ncccn1` (stereo partly drawn), the outcome in [1], in [2], in assay [3], in [4], in assay [5] and in [6] was inactive. Also, the result in assay [7], in assay [8], in [9], in [10], in [11] and in [12] was inactive. For the same molecule, the outcome in assay [13], in assay [14], in assay [15], in assay [16], in assay [17] and in assay [18] was inactive. In addition, the result in [19] and in [20] was inactive.
Take `CC#C[C@]1(O)CC[C@H]2[C@@H]3CCC4=CC(=O)CCC4=C3[C@@H](c3ccc(N(C)C)cc3)C[C@@]21C`: the result in assay [1], in assay [4], in [5], in assay [9], in assay [12] and in assay [13] was inactive. The outcome in assay [14], in assay [15], in assay [17], in [18] and in assay [20] was inactive. In addition, the AC50 was 26.4 µM (active) in [2]; 36.7 µM (active) in assay [3]; 12.9 µM (active) in assay [6]; 34.7 µM (active) in assay [7]; 33.7 µM (active) in assay [8]; 19.4 µM (active) in [10]. The AC50 was 5.69 µM (active) in assay [11], 31.1 µM (active) in [16] and 31.8 µM (active) in assay [19].
Consider `c1ccc2c(c1)Cc1ccccc1-2`, for which the outcome in [1], in assay [2], in [3], in assay [4], in assay [5] and in [6] was inactive. Moreover, the outcome in assay [7], in [9], in assay [10], in assay [11], in [12] and in assay [13] was inactive. Moreover, the result in [14], in assay [15], in [16], in [17], in assay [18] and in assay [19] was inactive. Further, the outcome in [20] was inactive.
